These results are taken from PubChem BioAssay AID540259 (Broad Institute, 2011).

Entries with a potency or affinity are not part of this list. Active and inactive are the calls of the source.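 The calls were made as follows: active = cell killing, meaning signal decrease, with fitted half-maximal dose at or below ten times the top valid tested dose; inconclusive = poor fit, or flat curve with 30 to 70% signal loss; inactive = the rest.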

The experiment can be described thus: HeLa cell cytotoxicity, dose response, cytotoxicity control for MITF activator project, CellTiter-Glo luminescence, cherry-pick samples (AID 540259). For orientation: ATP-based viability assays read luminescence as a measure of living cells.

On to `Clc1ccc(SCc2cn3ccccc3n2)cc1`, for which the compound was called inactive.

Take `CC(C)(C)C(=O)OCc1nc(-c2ccc(F)cc2)cs1`: the outcome was inactive.

As to `CCc1ccc(OC(=O)Nc2ccccc2)cc1`, the result was inactive.

As to `O=C(Nc1cccnc1)c1cc(-c2ccc(Cl)cc2)on1`, the call was inactive.

Regarding `Nc1nonc1-n1nnc(C(=O)N/N=C/c2ccc(OCc3ccccc3F)cc2)c1CN1CCCCC1`, the compound was called inactive.

Regarding `CC(=O)c1cccc(OCc2cc(C(=O)N(C)Cc3cnccn3)no2)c1`, the call was inactive.

Turning to `Cc1ccc(-n2nnc3ccccc3c2=O)cc1C`, the outcome was inactive.

For the compound `COc1ccc(/C=C2\SC(=O)N(CCNC(=O)C3CC4C=CC3C4)C2=O)cc1` (stereo not drawn), the compound was called inactive.

Consider `Cc1nc(-c2ccc(NC(=O)c3ccccc3Br)cc2)cs1`, for which the result was inactive.

With `C=CCn1cnc2c(nnn2-c2ccc(C)c(C)c2)c1=O`, the outcome was inactive.

With `c1cnc(Nc2nc(-c3ccc4ccccc4c3)cs2)nc1`, the call was inactive.

In the case of `O=C(Nc1ccc(NC(=O)c2ccccc2F)cc1)c1cccs1`, the call was inactive.

Turning to `Cc1cccc(-c2noc(Cc3ccccc3)n2)c1`, the call was inactive.

Turning to `O=C(NCCSc1ccccn1)c1ccc(Cl)cc1Cl`, the result was inactive.

With `CCc1nc2oc3ccccc3c(=O)c2cc1C(=O)OC`, the call was inactive.

In the case of `Cc1ccc2cc(/C=N/Nc3ccc(C(=O)O)cc3)c(Cl)nc2c1`, the compound was called inactive.

On to `CN1C(=O)C2C=CC1C1C(=O)N(c3ccccc3)C(=O)C21` (stereo not drawn), for which the compound was called inactive.

Regarding `Cn1c(NC(=O)CCC2CCCCC2)cc(=O)n(C)c1=O`, the outcome was inactive.

Regarding `COc1ccc(C(=O)c2ccc(CC#N)s2)cc1`, the compound was called inactive.

In the case of `CCN(CC)C(=O)c1cc(-c2ccc(Br)cc2)on1`, the outcome was inactive.

With `Cc1ccc(CONC(=O)c2ccc(C)cc2)cc1`, the call was inactive.

In the case of `CCCn1nnc(NC(=O)c2ccc(-c3ccccc3)cc2)n1`, the outcome was inactive.

Regarding `COc1ccc(-c2c(C)nc3c(-c4ccsc4)cnn3c2N)cc1`, the compound was called inactive.

Regarding `O=C1c2ccccc2C(=O)N1CCc1c[nH]c2ccccc12`, the result was inactive.

For `C=CCN=C1S/C(=C\c2ccc(N(C)C)cc2)C(=O)N1CC=C`, the compound was classed as inactive.

`c1ccc(CSCc2cn3ccsc3n2)cc1`: the compound was called inactive.

Consider `Cn1cc(Br)c(C(=O)Nc2sc3c(c2C(N)=O)CCCC3)n1`, for which the outcome was inactive.

As to `C=CCNc1nc(-c2ccc(Cl)cc2)cs1`, the outcome was inactive.

In the case of `O=C(CCCc1ccccc1)c1ccccc1`, the compound was classed as inactive.

`Fc1cc(Br)ccc1COc1ccc(-c2nnco2)cc1`: the compound was classed as inactive.

As for `CC(=O)c1sc(NC(=O)c2ccccc2F)nc1-c1ccccc1`, the outcome was inactive.

For the compound `CCCCSc1nsc(NC(C)=O)n1`, the compound was classed as inactive.

With `O=C(Cc1ccc(O)cc1)NC1CCCCCC1`, the compound was classed as inactive.

Take `CCS(=O)(=O)Nc1ccc(C(=O)NCCSc2ccccc2)cc1`: the outcome was inactive.

For `Cc1ccc2c(CN3CCC(C)CC3)cc(=O)oc2c1C`, the call was inactive.

In the case of `CSCC[C@H](NC(=O)[C@@H]1Cc2ccccc2CN1)C(=O)NC[C@H]1CC[C@H](C(=O)O)CC1`, the result was inactive.

With `COc1ccc(NC(=O)n2ncc3cc(Cl)ccc32)cc1OC`, the compound was classed as inactive.

`CC(=O)c1cnc2nc(SCc3ccccc3)nn2c1C`: the call was inactive.

For `COc1cccc(/C=N/Nc2c(Cl)cncc2Cl)c1O`, the result was inactive.

With `Nc1nc(CSc2ccccn2)nc(Nc2ccccc2)n1`, the compound was called inactive.

Take `CC(C)C(=O)Nc1cccc(-c2cnc3ccccc3n2)c1`: the compound was classed as inactive.

Consider `CC1CCc2sc(C(=O)Nc3ccc(C(N)=O)cc3)cc2C1` (stereo not drawn), for which the compound was called inactive.

As to `Cc1ccc(N(O)C(=O)NCCCCNC(=O)N(O)c2ccc(C)cc2)cc1`, the call was inactive.

Consider `COc1ccc(Nc2nc(N)c3ccccc3n2)c(OC)c1`, for which the compound was classed as inactive.

Turning to `Cc1ccc2cc(NC(=O)c3ccccc3C)ccc2n1`, the outcome was inactive.

For `N#Cc1ccsc1NC(=O)CCc1ccccc1`, the call was inactive.

As for `COc1ccc(N=C(C)c2sc3ccccc3c2O)cc1`, the call was inactive.

Consider `CCN(CC)CC(=O)Nc1scc2c1c(=O)oc1ccccc12`, for which the outcome was inactive.

On to `O=C(Nc1ccccc1)Nc1ccc2nnsc2c1`, for which the call was inactive.

As for `O=c1[nH]c(Cc2cccs2)nc2scc(-c3ccc(Cl)cc3)c12`, the compound was classed as inactive.

On to `COc1cccc(C2Nc3ccccc3C(=O)N2c2ccc(F)cc2)c1O` (stereo not drawn), for which the result was inactive.

For `Cc1cnc(NC(=O)Nc2ccc(Cl)cc2)s1`, the compound was called inactive.

With `Brc1ccccc1-n1nnc(-c2nccs2)n1`, the call was inactive.

As to `CC(C)(C)c1ccc(SCCc2ccccn2)cc1`, the call was inactive.

On to `COc1ccccc1C(=O)NCC(=O)Nc1ccc2c(c1)CCC2`, for which the result was inactive.

As for `O=C(N/N=C/c1ccccn1)c1c[nH]c2ccccc12`, the call was inactive.

Regarding `C=CCc1c(C)nc(-c2ccccc2)nc1N/N=C/c1ccncc1`, the call was inactive.

With `O=C1OC(c2ccccc2)=C/C1=C/N1CCCCC1`, the outcome was inactive.
